Values joined by “and” are separate entries in the source; they are usually repeats but may differ in a detail not shown here. Identical values can stand only once. Inconclusive results are not listed. Active and inactive are the calls of the source. Calls follow the shape of the dose curve; as a rule, active = well fitted curve in the direction sought with a large enough effect in the repeat runs; inconclusive = weak or mixed curves; inactive = no such curve, though single readings can be large; an effect the other way counts as inactive or inconclusive.
Assays:
[1] = A CellTox Green Cytotoxicity Assay to monitor cytotoxicity in HEK293 cells - 40 hour (AID 1224871); details: CellTox Green fluorescence; series mostly up to 76.8 µM; also: nearly all actives have a fitted effect of over 45% in size
Procedure, shortened: (§1)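 Cytotoxicity was tracked continuously in HEK293 cells by a DNA-binding dye excluded from viable cells. Compounds were transferred in DMSO 5 h after seeding; fluorescence was recorded at intervals up to 40 h.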

[2] = qHTS RealTime-Glo MT Cell Viability Assay in HEK293 cells - 16 hour (AID 1224872); details: RealTime-Glo luminescence; series mostly up to 76.8 µM; also: nearly all actives have a fitted effect of over 50% in size; also: potency is read from the fitted curve at half-maximal effect
Procedure, shortened: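 HEK293 cells seeded with NanoLuc/prosubstrate reagent, rested 5 h at 37 C, then dosed and kept at 37 C up to 40 h. Nonlytic real-time luminescence from viable cells read at 0, 8, 16, 24, 32 and 40 h.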

[3] = qHTS RealTime-Glo MT Cell Viability Assay in HepG2 cells - 8 hour (AID 1224873); details: RealTime-Glo luminescence; series mostly up to 76.8 µM; also: nearly all actives have a fitted effect of over 55% in size; also: potency is read from the fitted curve at half-maximal effect
Procedure, shortened: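 HepG2 cells (600/well) mixed with RealTime-Glo MT reagent, settled 5 h at 37 C/5% CO2 before compound addition. Nonlytic NanoLuc luminescence from viable-cell prosubstrate reduction read repeatedly during 40 h treatment at 37 C.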

[4] = qHTS RealTime-Glo MT Cell Viability Assay in HEK293 cells - 40 hour (AID 1224874); details: RealTime-Glo luminescence; max response: stronger effect = lower value; also: nearly all actives have a fitted effect of over 50% in size; also: potency is read from the fitted curve at half-maximal effect
Procedure, shortened: (§2)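 Nonlytic bioluminescent viability monitoring. HEK293 at 600 cells/well with reagent; 5 h settle; compound transfer by pintool; plates held at 37 C and read at set time points.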

[5] = A CellTox Green Cytotoxicity Assay to monitor cytotoxicity in HepG2 cells - 16 hour (AID 1224876); details: CellTox Green fluorescence; series mostly up to 76.8 µM; also: nearly all actives have a fitted effect of over 45% in size
Procedure, shortened: (§3)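 Real-time, homogeneous cytotoxicity readout: dead-cell DNA staining by CellTox Green in HepG2 monolayers, fluorescence measured at timed intervals up to 40 h of continuous compound exposure.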

[6] = qHTS RealTime-Glo MT Cell Viability Assay in HepG2 cells - 32 hour (AID 1224877); details: RealTime-Glo luminescence; series mostly up to 76.8 µM; also: nearly all actives have a fitted effect of over 55% in size
Procedure, shortened: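 HepG2 cells (600/well) were dispensed with RealTime-Glo reagents, incubated 5 h at 37 °C, then treated with compounds in DMSO for up to 40 h. Nonlytic NanoLuc luminescence reflecting viable cells was read at each stated time point.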

[7] = A CellTox Green Cytotoxicity Assay to monitor cytotoxicity in HepG2 cells - 24 hour (AID 1224878); details: CellTox Green fluorescence; series mostly up to 76.8 µM; also: nearly all actives have a fitted effect of over 45% in size
Procedure, shortened: as §3

[8] = A CellTox Green Cytotoxicity Assay to monitor cytotoxicity in HepG2 cells - 40 hour (AID 1224879); details: CellTox Green fluorescence; series mostly up to 76.8 µM; also: nearly all actives have a fitted effect of over 40% in size; also: potency is read from the fitted curve at half-maximal effect
Procedure, shortened: as §3

[9] = qHTS RealTime-Glo MT Cell Viability Assay in HEK293 cells - 0 hour (AID 1224880); details: RealTime-Glo luminescence; series mostly up to 76.8 µM; also: top concentration of the series differs between compounds; nearly all actives have a fitted effect of over 45% in size
Procedure, shortened: as §2

[10] = A CellTox Green Cytotoxicity Assay to monitor cytotoxicity in HEK293 cells - 24 hour (AID 1224875); details: CellTox Green fluorescence; series mostly up to 76.8 µM; also: nearly all actives have a fitted effect of over 45% in size
Procedure, shortened: as §1
% is scaled to controls: 0 for no effect and ±100 for the full control effect.

CC(C)(C#N)C(C)(C)C#N
inactive: Potency [1] | Potency [2] | Potency [3] | max response [4] 1.19% | Potency [5] | Potency [6] | Potency [7] | Potency [8] | outcome [9]

CC(=O)NNc1ccccc1
inactive: Potency [1] | Potency [2] | Potency [3] | max response [4] 2.64% | Potency [5] | Potency [6] | Potency [7] | Potency [8] | outcome [9]

CCCC1CCCCN1 (stereo not drawn)
inactive: Potency [1] | Potency [2] | Potency [3] | max response [4] 5.87% | Potency [5] | Potency [6] | Potency [7] | Potency [8] | outcome [9]

O=C(O)C(Cl)(Cl)Br
inactive: Potency [1] | Potency [2] | Potency [3] | max response [4] 0.585% | Potency [5] | Potency [6] | Potency [7] | Potency [8] | outcome [9]

CCCBr
inactive: Potency [1] | Potency [2] | Potency [3] | max response [4] -3.27% | Potency [5] | Potency [6] | Potency [7] | Potency [8] | outcome [9]

O=C(NC(=O)c1cc(F)c(F)cc1Cl)Nc1cc(F)ccc1N1CCC(C(=O)O)CC1
inactive: Potency [1] | Potency [2] | Potency [3] | max response [4] 19.9% | Potency [10] | Potency [5] | Potency [6] | outcome [9]

O=S(=O)(Cl)Cl
inactive: Potency [1] | Potency [2] | Potency [3] | max response [4] 15.4% | Potency [10] | Potency [5] | Potency [6] | Potency [7] | Potency [8] | outcome [9]

NNCCO
inactive: Potency [1] | Potency [2] | Potency [3] | max response [4] -1.69% | Potency [10] | Potency [5] | Potency [6] | Potency [7] | Potency [8] | outcome [9]

C[N+]1(CCC(C(N)=O)(c2ccccc2)c2ccccc2)CCCCC1
inactive: Potency [1] | Potency [2] | Potency [3] | max response [4] 0.771% | Potency [5] | Potency [6] | Potency [7] | Potency [8]

CCOP(=O)(O)C(N)=O
inactive: Potency [1] | Potency [2] | Potency [3] | max response [4] 20.4% | Potency [5] | Potency [6] | Potency [7] | Potency [8] | outcome [9]

CCCN(CCOc1c(Cl)cc(Cl)cc1Cl)C(=O)n1ccnc1
active: Potency [2] 22.3 µM and 27.5 µM | Potency [4] 19.9 µM and 27.5 µM | Potency [8] 43.6 µM
inactive: Potency [1] | Potency [3] | Potency [10] | Potency [5] | Potency [6] | Potency [7] | outcome [9]

C[N+](C)(C)CCOC(=O)C(O)(c1ccccc1)c1ccccc1
inactive: Potency [1] | Potency [2] | Potency [3] | max response [4] 0.291% | Potency [10] | Potency [5] | Potency [7] | Potency [8] | outcome [9]

CCC[N+](CCC)(CCC)CCC
inactive: Potency [1] | Potency [2] | Potency [3] | max response [4] 6.01% | Potency [10] | Potency [5] | Potency [6] | Potency [8] | outcome [9]

CCCCOC(=O)CCC(=O)OCCCC
inactive: Potency [1] | Potency [2] | Potency [3] | max response [4] 3.34% | Potency [10] | Potency [5] | Potency [6] | outcome [9]

CN1C[C@H](C(=O)N[C@]2(C)O[C@@]3(O)[C@@H]4CCCN4C(=O)[C@H](Cc4ccccc4)N3C2=O)C=C2c3cccc4[nH]cc(c34)C[C@H]21
active: Potency [3] 13.9 µM and 12.8 µM
inactive: Potency [1] | Potency [2] | max response [4] -10.8% | Potency [10] | Potency [5] | Potency [7] | Potency [8] | outcome [9]

COC(=O)C1(O)c2ccccc2-c2ccccc21
inactive: Potency [1] | Potency [2] | Potency [3] | max response [4] -22.2% | Potency [5] | Potency [6] | Potency [7] | Potency [8] | outcome [9]

CCc1ccccc1N
inactive: Potency [1] | Potency [2] | Potency [3] | max response [4] 1.07% | Potency [10] | Potency [5] | Potency [6] | Potency [7] | Potency [8] | outcome [9]

ClCc1ccccc1Cl
inactive: Potency [1] | Potency [2] | Potency [3] | max response [4] -3.09% | Potency [5] | Potency [6] | Potency [7] | Potency [8] | outcome [9]

COC1CC(=C(c2cccs2)c2cccs2)C[N+](C)(C)C1 (stereo not drawn)
inactive: Potency [1] | Potency [2] | Potency [3] | max response [4] -21.7% | Potency [10] | Potency [5] | Potency [6] | Potency [7] | Potency [8] | outcome [9]

C1CCNCC1
inactive: Potency [1] | Potency [2] | Potency [3] | max response [4] 0.2% | Potency [5] | Potency [6] | Potency [7] | Potency [8] | outcome [9]

C=CCOCC1CO1 (stereo not drawn)
inactive: Potency [1] | Potency [2] | Potency [3] | max response [4] -8.98% | Potency [10] | Potency [5] | Potency [6] | Potency [7] | Potency [8] | outcome [9]

CCOc1cccc(C2(N3CCN(c4ccccc4)CC3)CCC(C)CC2)c1 (stereo not drawn)
inactive: Potency [1] | Potency [2] | Potency [3] | max response [4] -7.17% | Potency [5] | Potency [6] | Potency [7] | Potency [8]

CN1CC[C@]23c4c5ccc(O)c4O[C@H]2[C@@H](O)C=C[C@H]3[C@H]1C5
inactive: Potency [1] | Potency [2] | Potency [3] | max response [4] 1.75% | Potency [5] | Potency [6] | Potency [7] | Potency [8] | outcome [9]

COc1ccc2c(c1OC)C(=O)O[C@H]2[C@@H]1c2cc3c(cc2CCN1C)OCO3
inactive: Potency [1] | Potency [2] | Potency [3] | max response [4] 4.68% | Potency [5] | Potency [6] | Potency [7] | Potency [8] | outcome [9]

CCOP(=S)(OCC)Oc1ccc(S(C)=O)cc1 (stereo not drawn)
inactive: Potency [1] | Potency [2] | Potency [3] | max response [4] 6.56% | Potency [5] | Potency [6] | Potency [7] | Potency [8]

COCc1cnc(C2=NC(C)(C(C)C)C(=O)N2)c(C(=O)O)c1 (stereo not drawn)
inactive: Potency [1] | Potency [2] | Potency [3] | max response [4] 9.64% | Potency [5] | Potency [6] | Potency [7] | Potency [8] | outcome [9]

CC1(C)CC(=O)CC(C)(C)N1[O]
inactive: Potency [1] | Potency [2] | Potency [3] | max response [4] 2.69% | Potency [10] | Potency [5] | Potency [6] | Potency [7] | Potency [8] | outcome [9]

CCCCC#N
inactive: Potency [1] | Potency [2] | Potency [3] | max response [4] -2.33% | Potency [5] | Potency [6] | Potency [7] | Potency [8]

CCC(C)Cl (stereo not drawn)
inactive: Potency [1] | Potency [2] | Potency [3] | max response [4] 9.33% | Potency [5] | Potency [6] | Potency [7] | Potency [8] | outcome [9]

Nc1ccccc1C(=O)OCC(O)CO (stereo not drawn)
inactive: Potency [1] | Potency [2] | max response [4] 9.15% | Potency [10] | Potency [5] | Potency [6] | Potency [7] | Potency [8] | outcome [9]

COC1=CC(=O)O[C@@H](/C=C/c2ccc3c(c2)OCO3)C1
inactive: Potency [1] | Potency [2] | Potency [3] | Potency [10] | Potency [5] | Potency [6] | Potency [7] | Potency [8] | outcome [9]

CC(C)c1ccc(OP(=O)(Oc2ccc(C(C)C)cc2)Oc2ccc(C(C)C)cc2)cc1
inactive: Potency [1] | Potency [2] | max response [4] -29.6% | Potency [10] | Potency [5] | Potency [6] | Potency [7] | Potency [8]
